# “And” between values parts separate entries of the source, which are not always exact repeats. Identical values can stand only once. This is part of a sample that, as a whole, favours compounds with a hit. Of some 83,000 tested, about 20% had one in any assay.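 Single-concentration screen, 48 h exposure, 96-well plates. Endpoint: percent growth. Below 10 = active.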 The source made the active and inactive calls.
# Assays:
# Test in all cases: NCI-60 one-dose screen, 48 h (100 = growth as untreated, 0 = no growth, -100 = all killed)
# HL-60(TB) leukemia = conditions: 10 µM unless noted
# UACC-62 melanoma = conditions: 10 µM unless noted
# MCF7 breast = conditions: 10 µM unless noted
# TK-10 renal = conditions: 10 µM unless noted
# NCI-H460 lung = conditions: 10 µM unless noted
# 786-0 renal = conditions: 10 µM unless noted
# DU-145 prostate = conditions: 10 µM unless noted
# SF-268 CNS = conditions: 10 µM unless noted
# SF-539 CNS = conditions: 10 µM unless noted
# M14 melanoma = conditions: 10 µM unless noted
# HCT-15 colon = conditions: 10 µM
# SNB-75 CNS = conditions: 10 µM unless noted
# PC-3 prostate = conditions: 10 µM unless noted
# SK-MEL-28 melanoma = conditions: 10 µM unless noted
# SN12C renal = conditions: 10 µM unless noted
# OVCAR-8 ovarian = conditions: 10 µM unless noted
# NCI/ADR-RES ovarian = conditions: 10 µM unless noted
# SW-620 colon = conditions: 10 µM unless noted
# HCT-116 colon = conditions: 10 µM unless noted
# KM12 colon = conditions: 10 µM unless noted
smiles,measurement,setting,value
CCOC(=O)c1c(-c2cc(OC)c(OC)c(OC)c2)csc1N,growth,HL-60(TB) leukemia,96.3% (inactive)
NC(=O)CN1C(=O)C(Cc2ccccc2)N=C(c2cccc(O)c2)c2ccccc21 (centres undefined),growth,UACC-62 melanoma,97.8% [30 µM] (inactive)
same,growth,MCF7 breast,96.4% [30 µM] (inactive)
O=C1NC(=O)C(CCC(=O)c2cccc3ccccc23)C(=O)N1,growth,UACC-62 melanoma,77.1% [100 µM] (inactive) and 44.6% [100 µM] (inactive)
same,growth,TK-10 renal,106% [100 µM] (inactive) and 8.08% [100 µM] (active)
N#CCN1C(=O)C(CCC(N)=O)N=C(c2ccc(O)cc2)c2cc(Cl)ccc21 (centres undefined),growth,UACC-62 melanoma,91.5% [30 µM] (inactive)
same,growth,TK-10 renal,98.2% [30 µM] (inactive)
same,growth,MCF7 breast,93.4% [30 µM] (inactive)
C/C(=N/OC(=O)N(C)C)c1cc(Cl)ccc1Cl,growth,NCI-H460 lung,105% (inactive)
same,growth,786-0 renal,97.8% (inactive)
same,growth,DU-145 prostate,105% (inactive)
same,growth,SF-268 CNS,99.4% (inactive)
same,growth,SF-539 CNS,103% (inactive)
same,growth,M14 melanoma,109% (inactive)
same,growth,HCT-15 colon,100% (inactive)
same,growth,SNB-75 CNS,82.1% (inactive)
same,growth,PC-3 prostate,106% (inactive)
same,growth,UACC-62 melanoma,108% (inactive)
same,growth,SK-MEL-28 melanoma,113% (inactive)
same,growth,SN12C renal,103% (inactive)
same,growth,TK-10 renal,97.7% (inactive)
same,growth,HL-60(TB) leukemia,95.1% (inactive)
same,growth,OVCAR-8 ovarian,103% (inactive)
same,growth,NCI/ADR-RES ovarian,99.4% (inactive)
same,growth,SW-620 colon,101% (inactive)
same,growth,MCF7 breast,97.8% (inactive)
same,growth,HCT-116 colon,101% (inactive)
same,growth,KM12 colon,106% (inactive)
N#Cc1c(-c2ccccc2)cc(-c2ccccc2)n(CCCCC(=O)O)c1=O,growth,HL-60(TB) leukemia,102% (inactive)
Nc1cc(N)c(N)cc1N,growth,HL-60(TB) leukemia,29.1% (inactive)
CCOC(=O)C1C(c2ccccc2)C2(C#N)C(=N)OC1(C)C2(C#N)C#N (centres undefined),growth,UACC-62 melanoma,-70.2% [100 µM] (active) and -92.1% [100 µM] (active)
same,growth,TK-10 renal,-32.2% [100 µM] (active) and -95.8% [100 µM] (active)
same,growth,MCF7 breast,-22.3% [100 µM] (active) and -82.1% [100 µM] (active)
C/C=C1\CN2CCC34c5ccccc5N(C)C35OCC4(C(=O)OC)C1CC25 (centres undefined),growth,UACC-62 melanoma,82.9% [100 µM] (inactive) and -86% [100 µM] (active)
same,growth,TK-10 renal,80.6% [100 µM] (inactive) and 13.9% [100 µM] (inactive)
same,growth,MCF7 breast,77% [100 µM] (inactive) and -100% [100 µM] (active)
CN1C(=O)C(CCC(=O)O)N=C(c2cccc(O)c2)c2ccccc21 (centres undefined),growth,UACC-62 melanoma,82% [30 µM] (inactive)
same,growth,TK-10 renal,113% [30 µM] (inactive)
same,growth,MCF7 breast,89% [30 µM] (inactive)
N#Cc1ccc2nc[nH]c2c1,growth,HL-60(TB) leukemia,101% (inactive)
CN(N)/N=N/c1nc[nH]c1C(N)=O,growth,UACC-62 melanoma,-13.9% [100 µM] (active) and 0.502% [100 µM] (active)
same,growth,TK-10 renal,5.8% [100 µM] (active) and 2.21% [100 µM] (active)
same,growth,MCF7 breast,19% [100 µM] (inactive) and 4.05% [100 µM] (active)
CNC(=O)Oc1ccccc1-c1ccccc1,growth,NCI-H460 lung,112% (inactive)
same,growth,786-0 renal,95.9% (inactive)
same,growth,DU-145 prostate,106% (inactive)
same,growth,SF-268 CNS,100% (inactive)
same,growth,SF-539 CNS,104% (inactive)
same,growth,M14 melanoma,99.7% (inactive)
same,growth,HCT-15 colon,106% (inactive)
same,growth,SNB-75 CNS,88.3% (inactive)
same,growth,PC-3 prostate,97.8% (inactive)
same,growth,UACC-62 melanoma,102% (inactive)
same,growth,SK-MEL-28 melanoma,109% (inactive)
same,growth,SN12C renal,106% (inactive)
same,growth,HL-60(TB) leukemia,94.8% (inactive)
same,growth,OVCAR-8 ovarian,103% (inactive)
same,growth,NCI/ADR-RES ovarian,108% (inactive)
same,growth,SW-620 colon,103% (inactive)
same,growth,MCF7 breast,106% (inactive)
same,growth,HCT-116 colon,99% (inactive)
same,growth,KM12 colon,102% (inactive)
O=C(O)CCC1N=C(c2cccc(O)c2)c2ccccc2NC1=O (centres undefined),growth,UACC-62 melanoma,88.5% [30 µM] (inactive)
same,growth,TK-10 renal,96.4% [30 µM] (inactive)
same,growth,MCF7 breast,83.2% [30 µM] (inactive)
COc1ccc(C(=O)c2cc3c(N)c(C(=O)Nc4cccc5ccccc45)sc3nc2C)cc1,growth,HL-60(TB) leukemia,-49% (active)
CS(=O)(=O)Nc1cc(-c2ccc3ncnc(Nc4ccc5c(cnn5Cc5ccc(F)cc5)c4)c3c2)cnc1Cl,growth,HL-60(TB) leukemia,23% (inactive)
O=C(/C=C/c1cc(-c2ccc3c(c2)OCO3)n[nH]1)c1ccc2c(c1)OCO2,growth,HL-60(TB) leukemia,79.7% (inactive)
O=c1oc2c(cc1-c1ccc([N+](=O)[O-])cc1)C(O)Oc1ccccc1-2 (centres undefined),growth,HL-60(TB) leukemia,71.9% (inactive)
CN(C)CCOc1cccc(-c2nc3sccn3c2-c2ccnc(S(C)(=O)=O)n2)c1,growth,HL-60(TB) leukemia,104% (inactive)
O=C(O)CN1C(=O)C(Cc2ccccc2)N=C(c2cccc(O)c2)c2ccccc21 (centres undefined),growth,UACC-62 melanoma,90.1% [30 µM] (inactive)
same,growth,TK-10 renal,96% [30 µM] (inactive)
same,growth,MCF7 breast,79% [30 µM] (inactive)
CCCCCCN(CCCCCC)c1ccc(/C=C2/SC(=O)NC2=O)c(C)c1,growth,HL-60(TB) leukemia,77.1% (inactive)
CC12CC3OC(=O)C1COC14OC5(C2C1=O)C(O)(CCC1C4CC2OC24CC=CC(=O)C14C)C(=O)OC35C (centres undefined),growth,UACC-62 melanoma,-79.6% [100 µM] (active) and -94.2% [100 µM] (active)
same,growth,TK-10 renal,4.16% [100 µM] (active) and -100% [100 µM] (active)
same,growth,MCF7 breast,-49.7% [100 µM] (active) and -85% [100 µM] (active)
CC(=O)c1ccc(NC(=O)CSc2nnc(-c3cc(-c4ccc(Cl)cc4)nc4ccccc34)o2)cc1,growth,HL-60(TB) leukemia,91.3% (inactive)
Clc1ccc(N2N=C(c3cccc(Nc4ccncc4)c3)CC2c2ccccc2)cc1 (centres undefined),growth,HL-60(TB) leukemia,85.4% (inactive)
CCC[CH2][Sn]1([CH2]CCC)[O]C(=O)c2cccc([N+](=O)[O-])c2C(=O)[O]1,growth,NCI-H460 lung,-5.56% (active)
same,growth,786-0 renal,-97.3% (active)
same,growth,DU-145 prostate,-96.7% (active)
same,growth,SF-268 CNS,-90.1% (active)
same,growth,SF-539 CNS,-99.5% (active)
same,growth,M14 melanoma,-89.2% (active)
same,growth,HCT-15 colon,-85.5% (active)
same,growth,SNB-75 CNS,-82.3% (active)
same,growth,PC-3 prostate,-67.5% (active)
same,growth,UACC-62 melanoma,-88.3% (active)
same,growth,SK-MEL-28 melanoma,-93.3% (active)
same,growth,SN12C renal,-83.4% (active)
same,growth,TK-10 renal,-95.7% (active)
same,growth,HL-60(TB) leukemia,-48.2% (active)
same,growth,OVCAR-8 ovarian,-93.1% (active)
same,growth,NCI/ADR-RES ovarian,-54.4% (active)
same,growth,SW-620 colon,-54.6% (active)
same,growth,HCT-116 colon,-100% (active)
same,growth,KM12 colon,-83.9% (active)
O=C1C(Cc2ccccc2)N=C(c2cccc(O)c2)c2ccc(Cl)cc2N1CC1CC1 (centres undefined),growth,UACC-62 melanoma,94.1% [30 µM] (inactive)
same,growth,TK-10 renal,105% [30 µM] (inactive)
same,growth,MCF7 breast,76.3% [30 µM] (inactive)
CCCCCN1C(=O)C(CO)N=C(c2cccc(O)c2)c2ccccc21 (centres undefined),growth,UACC-62 melanoma,81.1% [30 µM] (inactive)
same,growth,TK-10 renal,91% [30 µM] (inactive)
same,growth,MCF7 breast,91.1% [30 µM] (inactive)

# From PubChem BioAssay (NCI)
